The record followed here is the supplement of paper PMC6555819.

For the first assay, the system named is PPARg:RXRa DBDmut IVT, anti-RXR (DBD mutation: RXRa K156A/R161A, NR concentration 270 nM, RXRa partner concentration 90 nM). Description: PBM binding z-score (relative to random genomic background probes); higher = stronger binding; sequences stand for … in GC…GCGATTGACAGCGTAGAATGAAGG
The gist of the method:
(§1)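 Custom Agilent 4×180K protein-binding microarrays carried double-stranded probes. Their 34-nt variable regions held direct-repeat seeds, single-nucleotide variants, half-site ablations and random human genomic background sequences. Arrays were incubated 1 h with ligand-free nuclear receptor dimers in PBS pH 7.4, 2% milk, 0.02% Triton X-100, 1 mM DTT, 0.2 mg/mL BSA and 0.4 mg/ml salmon testes DNA. Antibodies against each partner (one per run) detected binding, and scanned fluorescence was regression-normalized. Binding z-scores use random background probes as reference.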
In turn, TCTGCTAGGTCAACGATGGACAGCTAATCTGCTA came in with a PBM binding z-score of 3.88.
As to TCATATAGGTAAAGGTTAAAGTCGAACGATATGA, the PBM binding z-score was determined as 3.98.
ACTAGTAGGCCAAGTTTGGGTCACTCAAACAAAG returned a PBM binding z-score of 5.38.
In turn, TCTTGTAGAACAGCAGGTTAAGAAAGCTGGCCAA returned a PBM binding z-score of 1.67.
The same measure, in the same setting: as for CCTATTAGTTGACCATAAGGGCTACCGAAGCTCG, the figure is 0.457.
Still for that read-out and setting: the result for GCAGACAGGTGAAACGCGGGTAACTCAGGGTGGC reads 1.2.
In turn, CCTAGTTGGTCAGGAGGTCAAACACCGGATATGA gave a PBM binding z-score of 1.54.
On the same count and under the same terms, the result for TCGAGTAGGTTACAAATGGGGCATTCAGCTTTCT reads 3.56; that for GCTGCTAGGTCAGGTAGGTCAGCTAACGGGTACG, 3.3.
Same read-out and setting: the result for CCTAGTTGGTGAAGGTCACACACGCTATAGGTAC reads 1.01; that for CTACCAAGGTGAACAAGGCCGTTGATTACTATTC, 2.3; that for TATACAGGGTCAAAGGCCAGAGTCCGAATGTCGA, 2.36.
The same measure, in the same setting: as for CGTCCAAGGTCAAAGGTCAGTGTAGAGATGACGG, the figure is 4.11; as for GTACGAAGGTGAATAGGTCGTTGATGAGTAGGCG, 1.5.
Sequence CCTTACGGGTCAAGGTTATAGTACGGGTGGTACG yielded a PBM binding z-score of 1.4.
For the sequence ACAATGAGGTTATTAAGATCAGGGAATTGCGGTC, the PBM binding z-score was determined as 2.08.
On to TCGAGTAGGTTACCAATGGGGCACTCAGCTTTCT, for which the PBM binding z-score stood at 3.78.
Still for that read-out and setting: as for CCTACTGGGCCATTCAGAGGTCCTTGATCATATG, the figure is 4.1.

The next assay relates to PPARg:RXRa IVT, anti-PPARg (NR concentration 270 nM, RXRa partner concentration 90 nM). The description is as above. The gist of the method:
as §1
Take ATCTCTAGGTAAAGATAGTTCGGTGAATGCAAAT: the PBM binding z-score came out at 1.58.
On the same count and under the same terms, as for TCTAGCAGTCCAGAGGGTCACTCAAGAGGTACGG, the figure is 0.15; as for CCTAGCAGGCCAATCTGGGACACTCAAGGCTTGA, 2.73; as for TCTGACAGGTGAAGGTAACTCAGGTACGCAGTCG, 1.39.
For the sequence TATACAGGCTCAAAGGCCAGAGTACGAATGTCGA, the PBM binding z-score amounted to 0.865.
With GGAACGAGGGCATTCGAGTTAATAGCATGGCGAT, the PBM binding z-score is 2.26.
Still for that read-out and setting: the result for CCTACTGGGCCAATGGTCATTGATTCCAATGCTC reads 4.11.
Sequence GCTGCTAGGTCAACTGATGGTCGGCTAAAGCTCG yielded a PBM binding z-score of 4.01.
On the same count and under the same terms, as for ACTCGGAGGACCAAGGTCAGAGCTACGCCAGTGA, the figure is 0.431.
Still for that read-out and setting: as for GGAACGAAGGCAAAGTTGATAGCATCTGTCGACG, the figure is 0.452; as for GGAACGAGGGCATGCGAGTTGATAGCATGGCGAT, 1.98.
The same measure, in the same setting: as for TCTTGTAGATCACGCAGGTTAAGAAAGCCTGAGT, the figure is 1.64.
As to TCTTGTAGAACAAGCAGGTTAAGAAAGCCTGAGT, the PBM binding z-score worked out at 0.593.
On the same count and under the same terms, the result for AATACCGGGTCATCGTAGGCCAGAGTACGCACAG reads 4.61; that for CCTAGCAGGCCAATCTGAGTCACTCAAGGCTTGA, 0.0725; that for AGTCAAAGTTCATCTAGGTAAGGTAAGATATGCT, 3.32.
Sequence AGAACAAGGGCAATGAGTTGATAGCACGGGTGGC gave a PBM binding z-score of 1.75.
On the same count and under the same terms, the result for CAAACTAGGGCACAGAGGTCAAAGTCCGTGCGTA reads 7.94.
Turning to ATCGAAAGGTCGACGGGGTGAGTATACACCGTTT, the PBM binding z-score worked out at 2.19.
In turn, TAGCCGAGGTCATGGGCCAGTATACCACGCGAAC had a PBM binding z-score of 4.59.
Same read-out and setting: as for TCTAGTTGGTCACGGAGGTAACACACGACGGGTA, the figure is 2.58; as for CCTACTGGGCCAGGGTCATTGATCAGTCAAAGCA, 3.62.
Turning to TCTGCTAGGTCAACGATGGACAGCTAATCTGCTA, the PBM binding z-score was found to be 4.29.
With TCATATAGGTAAAGGTTAAAGTCGAACGATATGA, the PBM binding z-score was 4.07.
On the same count and under the same terms, as for ACTAGTAGGCCAAGTTTGGGTCACTCAAACAAAG, the figure is 4.97.
Consider TCTTGTAGAACAGCAGGTTAAGAAAGCTGGCCAA, for which the PBM binding z-score turned out to be 0.554.
The same measure, in the same setting: as for CCTATTAGTTGACCATAAGGGCTACCGAAGCTCG, the figure is 0.104.
The same measure, in the same setting: the result for GCAGACAGGTGAAACGCGGGTAACTCAGGGTGGC reads 0.724; that for CCTAGTTGGTCAGGAGGTCAAACACCGGATATGA, 3.02; that for TCGAGTAGGTTACAAATGGGGCATTCAGCTTTCT, 3.01.
In turn, GCTGCTAGGTCAGGTAGGTCAGCTAACGGGTACG gave a PBM binding z-score of 3.37.
Sequence CCTAGTTGGTGAAGGTCACACACGCTATAGGTAC came in with a PBM binding z-score of 2.4.
The same measure, in the same setting: the result for CTACCAAGGTGAACAAGGCCGTTGATTACTATTC reads 2.16; that for TATACAGGGTCAAAGGCCAGAGTCCGAATGTCGA, 4.8.
Still for that read-out and setting: as for CGTCCAAGGTCAAAGGTCAGTGTAGAGATGACGG, the figure is 5.93; as for GTACGAAGGTGAATAGGTCGTTGATGAGTAGGCG, 2.19.
On the same count and under the same terms, as for CCTTACGGGTCAAGGTTATAGTACGGGTGGTACG, the figure is 3.68; as for ACAATGAGGTTATTAAGATCAGGGAATTGCGGTC, 2.07; as for TCGAGTAGGTTACCAATGGGGCACTCAGCTTTCT, 3.08.
CCTACTGGGCCATTCAGAGGTCCTTGATCATATG had a PBM binding z-score of 3.15.
